Laboratory results as given in PubChem BioAssay (NCI).
About 79,000 compounds went through this panel and 15% of them were active in at least one assay; those are over-represented in the sample as a whole. Values without a mark were called inactive. The source made the active and inactive calls. No stated cut-off is given here; in the data, active means growth inhibition above about 70%; inactive means the rest.

Key:
[1] = NCI Yeast Anticancer Drug Screen. Data for the rad50 strain (AID 155);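 further: 0% = growth of vehicle-only cultures of the same strain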; settings: S. cerevisiae rad50 strain growth inhibition, hits give high values
Procedure, shortened: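 Genetically altered yeast (DNA repair pathway); compound treatment; growth inhibition vs vehicle ctrl.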

[2] = NCI Yeast Anticancer Drug Screen. Data for the mec2-1 strain (AID 157); settings: S. cerevisiae mec2-1 strain, hits give high values
Procedure, shortened: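 Vehicle-treated cultures served as reference for growth inhibition of compound-exposed mec2-1 yeast.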

[3] = NCI Yeast Anticancer Drug Screen. Data for the sgs1 mgt1 strain (AID 161);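 further: 0% = growth of cultures given vehicle only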; settings: S. cerevisiae sgs1 mgt1 strain, hits give high values
Procedure, shortened: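 Read-out: growth inhibition vs vehicle controls. Cells: mutant yeast strain deficient in DNA damage repair.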

[4] = NCI Yeast Anticancer Drug Screen. Data for the cln2 rad14 strain (AID 165);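 further: 0% = growth equal to vehicle treated cultures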; settings: S. cerevisiae cln2 rad14 strain, hits give high values
Procedure, shortened: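 Each compound was tested on cln2 rad14 yeast. Inhibition of growth was calculated against vehicle-exposed controls.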

[5] = NCI Yeast Anticancer Drug Screen. Data for the bub3 strain (AID 167); settings: S. cerevisiae bub3 mutant strain, hits give high values
Procedure, shortened: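 Yeast carrying a defined mutation is treated with each compound, and growth is compared with that of vehicle-exposed cells to give inhibition.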

[6] = NCI Yeast Anticancer Drug Screen. Data for the mlh1 rad18 strain (AID 175); settings: S. cerevisiae mlh1 rad18 strain growth inhibition, hits give high values
Procedure, shortened: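 Vehicle-treated cultures served as the reference for growth inhibition in a yeast strain carrying DNA damage repair alterations exposed to each compound.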

[7] = at 5.0 µM (retest, dose inferred, filed as 0.5)
[8] = at 50.0 µM (retest, dose inferred, filed as 5.0)

Row | SMILES | growth inhibition [1, 7] | growth inhibition [1, 8] | growth inhibition ([1]; at 50.0 µM) | growth inhibition [2, 7] | growth inhibition [2, 8] | growth inhibition ([2]; at 50.0 µM) | growth inhibition [3, 7] | growth inhibition [3, 8] | growth inhibition ([3]; at 50.0 µM) | growth inhibition [4, 7] | growth inhibition [4, 8] | growth inhibition ([4]; at 50.0 µM) | growth inhibition [5, 7] | growth inhibition [5, 8] | growth inhibition ([5]; at 50.0 µM) | growth inhibition [6, 7] | growth inhibition [6, 8] | growth inhibition ([6]; at 50.0 µM)
1 | COc1ccc(CN2COc3c(cc(C)c4cccnc34)C2)cc1 | 14% | 92% (active) | 65% | 8% | 93% (active) | 47.5% | 23% | 92% (active) | 64.1% | 16% | 93% (active) | 39.9% | -3% | 95% (active) | 61.4% | 20% | 93% (active) | 79.9% (active)
2 | COc1ccccc1C1c2cc3c(cc2OC(N2CCOCC2)C1C)OCO3 (configuration not stated) | 15% | 18% | 37.2% | 9% | 9% | 14.2% | 26% | 47% | 26.4% | 25% | 56% | 18.3% | 18% | 57% | 40.8% | 9% | 32% | 59.5%
3 | CC(C)CCCC(C)C1CCC2C3CCC4=CC(O)CCC4(C)C3CCC12C (configuration not stated) | -5% | 96% (active) | 93.8% (active) | 1% | 94% (active) | 90.3% (active) | -2% | 92% (active) | 93% (active) | -8% | 95% (active) | 94.3% (active) | -5% | 97% (active) | 94% (active) | -3% | 97% (active) | 93.5% (active)
4 | CN(C)c1ccccc1CCCCCCc1ccccc1N(C)C | 54% | 59% | 84% (active) | 55% | 57% | 74.7% (active) | 76% (active) | 72% (active) | 87.8% (active) | 79% (active) | 82% (active) | 85.2% (active) | 67% | 50% | 80.5% (active) | 38% | 43% | 76.3% (active)
5 | O=C(O)/C=C/C(=O)Nc1cccc2c1C(=O)c1ccccc1-2 | 18% | 89% (active) | 92.3% (active) | -18% | 93% (active) | 97.9% (active) | 35% | 95% (active) | 97.3% (active) | 8% | 96% (active) | 89.7% (active) | 17% | 93% (active) | 95.9% (active) | 34% | 97% (active) | 96.1% (active)
6 | CCN1/C(=C\c2cc(C)nc(-c3ccccc3)[n+]2C)C=Cc2ccccc21 | 29% | 97% (active) | 98% (active) | 27% | 99% (active) | 98.1% (active) | 27% | 99% (active) | 98.7% (active) | 43% | 98% (active) | 98.8% (active) | 64% | 99% (active) | 98.8% (active) | 48% | 99% (active) | 98.7% (active)
7 | CN(C)CCNC(=O)C(c1ccccc1)c1ccccc1 | 31% | 13% | 63.1% | 2% | -4% | 94.7% (active) | 6% | -25% | 12.8% | -1% | -3% | 96.2% (active) | -1% | -11% | 98% (active) | 30% | 11% | 98.5% (active)
8 | NC(CSC1(c2ccc(Cl)cc2)c2ccccc2-c2ccccc21)C(=O)O (configuration not stated) | 16% | 68% | 68% | 8% | 51% | 61.9% | -1% | 22% | 35.1% | -15% | 59% | 43.8% | 1% | 44% | 91.2% (active) | -2% | 55% | 74.8% (active)
9 | COc1ccc(/C=C2/C(=O)NC3SC=C(c4cccc([N+](=O)[O-])c4)N23)cc1 (configuration not stated) | 8% | 6% | 33% | 0% | 2% | 10.9% | -4% | -1% | 32.6% | 34% | -23% | 11.4% | 21% | 13% | 62.9% | 5% | 23% | 29.7%
10 | CCCCCCCCN=C(N)c1ccc(C(=O)OCC2CCCCC2)cc1 | 98% (active) | 99% (active) | 99.6% (active) | 99% (active) | 100% (active) | 99.7% (active) | 99% (active) | 99% (active) | 99.7% (active) | 98% (active) | 99% (active) | 99.5% (active) | 98% (active) | 100% (active) | 99.6% (active) | 100% (active) | 100% (active) | 99.7% (active)
11 | CCCCCCCCCCC(NC(C)=O)(C(=O)OCC)C(=O)OCC | -9% | 98% (active) | 97.5% (active) | -3% | 99% (active) | 98% (active) | -3% | 99% (active) | 67.3% | -5% | 99% (active) | 98.3% (active) | 0% | 98% (active) | 94.5% (active) | 11% | 98% (active) | 82.8% (active)
12 | CC1(C(=O)O)CCC2(C)CCC3(C)C(=CC(=O)C4C5(C)CCC(O)C(C)(C)C5CCC43C)C2C1 (configuration not stated) | 12% | 61% | 52.4% | 23% | 78% (active) | 64.8% | 10% | 74% (active) | 65% | 30% | 84% (active) | 75.7% (active) | 29% | 78% (active) | 60.5% | 18% | 80% (active) | 71.3% (active)
13 | C=COCCN1CCN(CCCN2c3ccccc3Sc3ccc(C(F)(F)F)cc32)CC1 | -4% | 99% (active) | 99.5% (active) | -4% | 99% (active) | 99% (active) | -1% | 99% (active) | 99.7% (active) | -2% | 99% (active) | 98.7% (active) | 1% | 99% (active) | 98.5% (active) | 1% | 99% (active) | 99.3% (active)
14 | CCc1cccc(C)c1NC(=O)C(=O)CC(=O)c1ccccc1Cl | 0% | -1% | 72% (active) | -1% | 3% | 24.7% | -4% | 0% | 43.8% | -6% | 5% | -12.6% | -2% | -2% | 24.4% | -8% | 0% | 31.1%
15 | O=C(O)/C(=C\c1ccc(O)cc1)c1cccc2ccccc12 | 31% | 18% | 45.3% | -2% | 36% | 37.6% | -2% | 12% | 5.5% | 3% | 27% | 76.2% (active) | -21% | 22% | 61.5% | -4% | 49% | 48%
16 | NC(=O)C(=O)N/N=C/c1ccc([N+](=O)[O-])o1 | 14% | 49% | 32.4% | 6% | 31% | 25.4% | 2% | 42% | 71.7% (active) | -1% | 18% | 2.8% | 37% | 35% | 14.3% | 16% | 65% | 56.1%
17 | O=c1cccccc1[O-].O=c1cccccc1[O-].O=c1cccccc1[O-].[Dy+3] | 19% | 19% | 92.8% (active) | 18% | 18% | 92.8% (active) | 14% | 14% | 91.6% (active) | 10% | 10% | 80.2% (active) | 7% | 7% | 93.2% (active) | 10% | 10% | 92% (active)
18 | Cc1ccc(S(=O)(=O)Oc2ccc(C(C)(C)C)cc2Cl)cc1 | -8% | -11% | -5.5% | -22% | -25% | 2% | 11% | 3% | 9.35% | -3% | -3% | -7.7% | 1% | -1% | 11.4% | 20% | 0% | 14.4%
19 | Cc1ccc[n+](CC(=O)C2CCC3CC4CCCCC4CC3C2)c1 (configuration not stated) | -2% | 38% | 22.4% | -1% | 34% | 17.7% | -27% | 19% | 37.4% | 0% | 31% | -3.75% | 1% | 29% | 18.8% | -2% | 43% | 59%
